# Data taken from the supplement of paper PMC11732987, “Enantioselective OTUD7B fragment discovery through chemoproteomics screening and high-throughput optimisation” (Communications Chemistry, 2025).
# A number with no mark means an inactive call.
# What was measured:
# Test in all cases: log2 ratio of Biotin-Ahx-Ub-VS probe labelling (fragment/DMSO); higher = less target engagement (more negative = stronger competition), active = hit call of the paper (q ≤ 0.05, log2 ratio ≤ -1)
# Settings in all cases: compound concentration: 200 uM; treatment time: 3 h
# ALG13 = target: T1, ALG13 (UniProt Q9NP73)
# T1 sequence (whole entry): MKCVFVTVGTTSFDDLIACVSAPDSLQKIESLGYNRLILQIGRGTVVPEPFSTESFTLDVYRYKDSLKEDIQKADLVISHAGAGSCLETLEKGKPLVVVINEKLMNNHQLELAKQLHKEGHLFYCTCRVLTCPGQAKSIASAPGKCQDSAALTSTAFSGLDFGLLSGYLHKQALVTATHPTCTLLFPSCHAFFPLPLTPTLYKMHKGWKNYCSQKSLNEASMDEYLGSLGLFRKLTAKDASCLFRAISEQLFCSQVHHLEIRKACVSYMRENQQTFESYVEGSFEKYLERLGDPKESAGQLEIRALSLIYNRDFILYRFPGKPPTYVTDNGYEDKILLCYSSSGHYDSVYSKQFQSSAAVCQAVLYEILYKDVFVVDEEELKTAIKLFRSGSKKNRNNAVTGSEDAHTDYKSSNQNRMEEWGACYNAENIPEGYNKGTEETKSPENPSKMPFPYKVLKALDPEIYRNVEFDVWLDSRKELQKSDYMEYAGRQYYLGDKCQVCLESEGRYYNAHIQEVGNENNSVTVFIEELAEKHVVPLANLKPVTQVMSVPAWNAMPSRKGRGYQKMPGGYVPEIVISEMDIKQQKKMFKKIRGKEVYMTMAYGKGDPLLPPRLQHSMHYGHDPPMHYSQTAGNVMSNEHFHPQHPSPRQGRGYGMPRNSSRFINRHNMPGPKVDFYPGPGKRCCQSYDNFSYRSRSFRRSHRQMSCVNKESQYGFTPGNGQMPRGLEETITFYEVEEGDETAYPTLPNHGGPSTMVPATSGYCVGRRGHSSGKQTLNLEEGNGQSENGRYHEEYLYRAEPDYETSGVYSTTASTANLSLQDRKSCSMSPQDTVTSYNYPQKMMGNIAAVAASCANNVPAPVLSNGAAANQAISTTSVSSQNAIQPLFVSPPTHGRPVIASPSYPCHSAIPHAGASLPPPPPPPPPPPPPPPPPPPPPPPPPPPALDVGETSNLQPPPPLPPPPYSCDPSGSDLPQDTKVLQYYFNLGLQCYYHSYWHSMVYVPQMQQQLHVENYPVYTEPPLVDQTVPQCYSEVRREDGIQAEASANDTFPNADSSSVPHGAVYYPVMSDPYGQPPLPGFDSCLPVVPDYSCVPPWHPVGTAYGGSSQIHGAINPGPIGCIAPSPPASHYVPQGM
# Outline: (§1)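 HEK293T lysate in Tris/CHAPS/IGEPAL buffer with protease inhibitors (495 µg per sample) was given fragment at 200 µM or vehicle for 3 h, in triplicate. It then received Biotin-Ahx-Ub-VS at 0.5 µM final for 1 h. Labelled DUBs were NeutrAvidin-enriched, digested with LysC and trypsin, and run by diaPASEF LC-MS/MS. Values are average log2 fragment/vehicle ratios by unpaired t-test on global-median-normalised Spectronaut quantities of proteins with ≥2 unique peptides.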
# ATXN3 = ATXN3 (UniProt P54252)
# ATXN3, sequence (P54252 whole entry): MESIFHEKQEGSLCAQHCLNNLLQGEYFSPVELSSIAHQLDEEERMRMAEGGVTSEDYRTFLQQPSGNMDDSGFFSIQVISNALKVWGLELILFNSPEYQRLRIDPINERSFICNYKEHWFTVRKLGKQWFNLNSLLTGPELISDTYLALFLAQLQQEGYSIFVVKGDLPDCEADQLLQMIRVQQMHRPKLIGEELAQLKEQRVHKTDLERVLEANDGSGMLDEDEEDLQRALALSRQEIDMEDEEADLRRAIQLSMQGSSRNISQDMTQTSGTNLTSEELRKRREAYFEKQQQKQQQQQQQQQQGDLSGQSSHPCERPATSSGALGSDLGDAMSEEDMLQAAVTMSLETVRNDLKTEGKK
# Outline: as §1
# BAP1 = target: T2, BAP1 (UniProt Q92560)
# T2 sequence (whole entry): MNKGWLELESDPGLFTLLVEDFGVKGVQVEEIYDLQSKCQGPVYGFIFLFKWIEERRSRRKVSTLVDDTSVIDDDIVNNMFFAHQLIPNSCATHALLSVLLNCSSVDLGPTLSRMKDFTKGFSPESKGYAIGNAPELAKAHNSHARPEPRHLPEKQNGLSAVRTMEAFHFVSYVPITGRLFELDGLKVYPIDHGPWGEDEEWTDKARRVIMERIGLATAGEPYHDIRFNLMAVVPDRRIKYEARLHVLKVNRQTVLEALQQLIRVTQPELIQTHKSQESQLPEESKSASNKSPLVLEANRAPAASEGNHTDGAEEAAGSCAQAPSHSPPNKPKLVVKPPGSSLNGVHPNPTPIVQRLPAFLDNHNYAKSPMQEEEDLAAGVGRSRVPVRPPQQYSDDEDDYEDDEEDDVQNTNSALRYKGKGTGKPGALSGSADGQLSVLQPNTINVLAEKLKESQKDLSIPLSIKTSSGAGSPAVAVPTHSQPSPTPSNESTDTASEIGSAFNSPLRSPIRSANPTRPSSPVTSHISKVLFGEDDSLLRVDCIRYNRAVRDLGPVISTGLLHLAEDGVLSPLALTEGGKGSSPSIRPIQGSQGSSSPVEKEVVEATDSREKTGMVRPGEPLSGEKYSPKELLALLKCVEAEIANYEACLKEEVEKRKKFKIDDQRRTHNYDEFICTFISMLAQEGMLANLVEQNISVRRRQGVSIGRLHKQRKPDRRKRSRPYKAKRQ
# Outline: as §1
# EIF3F = EIF3F (UniProt O00303)
# EIF3F, sequence (O00303 whole entry): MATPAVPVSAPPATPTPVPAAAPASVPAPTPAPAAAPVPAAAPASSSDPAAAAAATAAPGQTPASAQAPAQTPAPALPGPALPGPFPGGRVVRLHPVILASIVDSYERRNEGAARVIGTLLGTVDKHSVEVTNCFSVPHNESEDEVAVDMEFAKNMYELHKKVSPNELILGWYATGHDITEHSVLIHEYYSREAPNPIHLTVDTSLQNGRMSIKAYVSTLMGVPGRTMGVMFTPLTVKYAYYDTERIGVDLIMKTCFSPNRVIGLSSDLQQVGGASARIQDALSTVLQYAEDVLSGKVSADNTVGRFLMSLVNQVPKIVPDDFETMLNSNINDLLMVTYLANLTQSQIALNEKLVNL
# Outline: as §1
# EIF3H = EIF3H (UniProt O15372)
# EIF3H, sequence (O15372 whole entry): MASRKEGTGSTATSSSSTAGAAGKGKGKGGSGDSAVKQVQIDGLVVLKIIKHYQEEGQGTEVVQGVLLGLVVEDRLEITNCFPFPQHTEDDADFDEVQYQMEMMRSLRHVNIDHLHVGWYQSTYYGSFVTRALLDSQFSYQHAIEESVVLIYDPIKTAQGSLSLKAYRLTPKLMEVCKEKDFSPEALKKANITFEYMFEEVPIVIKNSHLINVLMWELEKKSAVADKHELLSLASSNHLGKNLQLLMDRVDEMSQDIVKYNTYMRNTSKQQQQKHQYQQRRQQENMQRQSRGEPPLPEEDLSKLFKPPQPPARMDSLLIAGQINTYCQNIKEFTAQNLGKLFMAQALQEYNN
# Outline: as §1
# FAM105A = target: T3, FAM105A (UniProt Q9NUU6)
# T3 sequence (whole entry): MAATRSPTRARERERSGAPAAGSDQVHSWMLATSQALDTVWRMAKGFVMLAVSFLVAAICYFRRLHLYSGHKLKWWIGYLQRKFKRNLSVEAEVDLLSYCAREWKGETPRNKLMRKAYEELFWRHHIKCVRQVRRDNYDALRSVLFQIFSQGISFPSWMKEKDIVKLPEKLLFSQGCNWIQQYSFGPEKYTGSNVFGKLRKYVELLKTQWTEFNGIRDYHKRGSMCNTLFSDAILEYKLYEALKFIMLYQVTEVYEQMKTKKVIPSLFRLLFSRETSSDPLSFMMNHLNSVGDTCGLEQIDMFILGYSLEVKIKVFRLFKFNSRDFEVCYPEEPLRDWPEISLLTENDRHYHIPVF
# Outline: as §1
# OTUB1 = OTUB1 (UniProt Q96FW1)
# OTUB1, sequence (Q96FW1 whole entry): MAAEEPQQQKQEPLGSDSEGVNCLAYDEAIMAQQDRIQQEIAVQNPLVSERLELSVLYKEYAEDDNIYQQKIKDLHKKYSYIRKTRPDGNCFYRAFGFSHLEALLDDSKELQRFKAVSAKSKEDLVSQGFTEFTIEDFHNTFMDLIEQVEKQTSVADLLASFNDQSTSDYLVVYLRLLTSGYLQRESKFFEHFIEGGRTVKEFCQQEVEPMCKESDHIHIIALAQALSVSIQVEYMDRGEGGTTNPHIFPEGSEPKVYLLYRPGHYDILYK
# Outline: as §1
# OTUD4 = target: T4, OTUD4 (UniProt Q01804)
# T4 sequence (whole entry): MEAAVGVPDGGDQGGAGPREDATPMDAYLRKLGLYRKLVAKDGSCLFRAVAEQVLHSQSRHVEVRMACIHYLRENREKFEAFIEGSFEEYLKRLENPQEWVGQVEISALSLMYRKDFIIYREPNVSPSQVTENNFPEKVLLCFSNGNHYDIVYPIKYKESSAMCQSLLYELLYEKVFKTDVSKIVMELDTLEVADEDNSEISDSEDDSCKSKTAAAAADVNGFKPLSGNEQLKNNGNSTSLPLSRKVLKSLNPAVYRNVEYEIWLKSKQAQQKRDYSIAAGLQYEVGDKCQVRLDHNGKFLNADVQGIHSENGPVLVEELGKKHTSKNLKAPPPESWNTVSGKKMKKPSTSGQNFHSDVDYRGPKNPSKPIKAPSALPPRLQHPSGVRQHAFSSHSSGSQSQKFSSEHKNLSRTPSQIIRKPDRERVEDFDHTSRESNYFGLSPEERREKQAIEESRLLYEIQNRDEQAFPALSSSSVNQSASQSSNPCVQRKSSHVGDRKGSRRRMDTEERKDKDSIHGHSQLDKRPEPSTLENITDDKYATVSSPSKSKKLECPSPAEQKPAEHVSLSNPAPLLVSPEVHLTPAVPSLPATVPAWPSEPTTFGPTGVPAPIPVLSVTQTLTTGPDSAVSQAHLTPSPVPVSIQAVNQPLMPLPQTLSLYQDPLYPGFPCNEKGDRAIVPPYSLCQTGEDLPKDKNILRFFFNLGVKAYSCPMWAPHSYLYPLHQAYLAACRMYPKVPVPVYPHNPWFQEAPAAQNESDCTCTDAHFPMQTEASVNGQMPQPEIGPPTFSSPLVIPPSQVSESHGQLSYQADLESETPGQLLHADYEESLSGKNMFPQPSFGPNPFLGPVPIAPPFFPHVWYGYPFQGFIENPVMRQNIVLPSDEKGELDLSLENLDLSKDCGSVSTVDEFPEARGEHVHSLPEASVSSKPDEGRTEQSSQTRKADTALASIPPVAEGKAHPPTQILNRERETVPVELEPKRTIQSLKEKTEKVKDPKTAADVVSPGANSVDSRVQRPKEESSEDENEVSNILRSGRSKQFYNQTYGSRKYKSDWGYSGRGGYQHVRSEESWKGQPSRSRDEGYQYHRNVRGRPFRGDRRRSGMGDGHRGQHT
# Outline: as §1
# OTUD5 = target: T5, OTUD5 (UniProt Q96G74)
# T5 sequence (whole entry): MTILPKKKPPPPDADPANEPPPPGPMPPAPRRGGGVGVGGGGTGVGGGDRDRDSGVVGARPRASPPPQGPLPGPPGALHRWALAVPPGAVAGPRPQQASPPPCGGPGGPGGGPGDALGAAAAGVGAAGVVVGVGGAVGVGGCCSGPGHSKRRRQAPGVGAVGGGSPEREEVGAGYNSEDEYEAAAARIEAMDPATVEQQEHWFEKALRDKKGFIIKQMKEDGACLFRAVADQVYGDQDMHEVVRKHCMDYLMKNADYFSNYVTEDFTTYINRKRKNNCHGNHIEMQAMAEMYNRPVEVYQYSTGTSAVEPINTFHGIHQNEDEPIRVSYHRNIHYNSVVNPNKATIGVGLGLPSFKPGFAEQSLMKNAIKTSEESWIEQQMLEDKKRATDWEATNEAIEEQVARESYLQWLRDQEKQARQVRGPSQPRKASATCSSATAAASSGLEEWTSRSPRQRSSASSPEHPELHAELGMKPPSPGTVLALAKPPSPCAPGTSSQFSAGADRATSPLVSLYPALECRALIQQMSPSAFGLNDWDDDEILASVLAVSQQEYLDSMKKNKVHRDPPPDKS
# Outline: as §1
SMILES,log2 ratio of Biotin-Ahx-Ub-VS probe labelling (ALG13),log2 ratio of Biotin-Ahx-Ub-VS probe labelling (ATXN3),log2 ratio of Biotin-Ahx-Ub-VS probe labelling (BAP1),log2 ratio of Biotin-Ahx-Ub-VS probe labelling (EIF3F),log2 ratio of Biotin-Ahx-Ub-VS probe labelling (EIF3H),log2 ratio of Biotin-Ahx-Ub-VS probe labelling (FAM105A),log2 ratio of Biotin-Ahx-Ub-VS probe labelling (OTUB1),log2 ratio of Biotin-Ahx-Ub-VS probe labelling (OTUD4),log2 ratio of Biotin-Ahx-Ub-VS probe labelling (OTUD5)
CN(C(=O)CCl)c1nc2ccccc2s1,0.217,-0.82,-0.457,-0.117,0.0319,0.108,-0.597,-0.0109,-1.02 (active)
CS(=O)(=O)c1ccc(NC(=O)CCl)cc1,-0.729,-0.511,-4.05 (active),-0.0107,0.14,-0.0733,-0.133,-0.368,-0.613
O=C(CCl)N[C@H]1CCS(=O)(=O)c2ccccc21,-0.0339,-0.224,-2.12 (active),-0.052,0.251,-0.522,0.161,-1.08 (active),-0.117
Cl.O=C(CCl)N1CCn2ncc(O)c2C1,0.326,-1.69 (active),-2.39 (active),-0.296,0.21,-0.377,-0.64,-0.808,-0.908
O=C(CCl)Nc1ccc(Cl)c(F)c1,0.149,-1.07 (active),-3.03 (active),-0.0742,0.246,-0.175,-0.259,-1.33 (active),-0.992
O=C(CCl)N1CCC(c2noc3cc(F)ccc23)CC1,0.141,-0.734,-1.19 (active),-0.419,0.209,-0.1,-0.253,-0.413,-0.644
Cc1nc(-c2cccc(NC(=O)CCl)c2)cs1,0.3,-0.742,-3.5 (active),-0.303,0.167,0.000667,-0.0946,-0.305,-0.539
O=C(O)C1Cc2ccccc2CN1C(=O)CCl (configuration not stated),0.144,-0.269,-0.657,-0.182,-0.0826,0.395,-0.323,-0.404,-0.562
